# Assay outcomes (PubChem)
# An excerpt weighted towards active compounds, which were near 12% of everything screened.
# G9a inh – blocks human histone lysine methyltransferase G9a. AID 504332. G9a H3K9 monomethylation, AlphaScreen, 2 h. Potency, µM (highest dose often 102 µM), most hits filed as inhibitors. 8.8% of 350,000 active. Q96KQ7; also: nearly all actives have a fitted effect of over 75% in size
#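 Enzyme 20 nM + cpd, 15 min RT; add b-H3K9 pep 500 nM / SAM 20 uM; 2 h RT; anti-H3K9me1 Ab 0.5 ug/mL + SA donor / anti-rabbit acceptor beads 20 ug/mL each, 10 min; AlphaScreen read.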
# HP1b chromo inh – blocks HP1-beta chromodomain binding to methylated histone tails. P83916. AlphaScreen HP1-beta / biotin-H3K9me3 peptide binding. Potency, µM (doses to about 114 µM), hits mostly inhibitors. 0.56% of 390,000 active. AID 540317; also: nearly all actives have a fitted effect of over 70% in size
#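 HP1-beta protein (50 nM final) preincubated 30 min at room temperature with biotinylated H3(1-18)K9me3 peptide (50 nM) in PBS pH 7.4, 0.01% Tween-20, then compound added for 30 min. AlphaScreen streptavidin donor/nickel chelate acceptor beads (10 ug/mL final), 30 min dark, luminescence read.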
# Sfp PPTase inh – blocks B. subtilis Sfp PPTase activity; Biochemical Sfp PPTase activity, qHTS; Q9F4F7; 3.5% of 310,000 active; Potency, µM, usual class: inhibitors;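 also: the enzyme is Sfp with the accession as filed and its product quenches rhodamine fluorescence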
#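 Reaction rates are the 30-min fluorescence difference (ex 525, em 598 nm) in wells containing 15 nM Sfp, 5 uM rhodamine-CoA and 12.5 uM BHQ-2-YbbR at pH 7.6 with 10 mM MgCl2.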
# BAZ2B block – inhibitors of human BAZ2B bromodomain; Q9UIF8; AlphaScreen BAZ2B-H3K14Ac peptide displacement; Potency, µM (titrated, usually from 114 µM), most hits filed as inhibitors; 4.4% of 360,000 active; AID 504333; also: nearly all actives have a fitted effect of over 60% in size
#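 Compounds, titrated to a top concentration of 110 uM, were incubated 30 min at room temperature with preformed BAZ2B/acetyl-K14 H3 peptide complex (50 nM each). Proximity signal was measured by AlphaScreen after 20 min with beads.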
# L3MBTL1 inh – inhibitors of human L3MBTL1; AlphaScreen L3MBTL1–H3K9me1 peptide binding; Potency, µM (highest dose often 57.1 µM), most hits filed as inhibitors; 0.66% of 230,000 active; AID 485360; also: nearly all actives have a fitted effect of over 60% in size
#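 L3MBTL1 (50 nM) pre-complexed 30 min with biotinylated H3(1-15)K9me1 peptide (75 nM), then compounds added for 30 min at room temperature; AlphaScreen streptavidin donor/nickel chelate acceptor beads (10 ug/mL final) read after 30 min dark incubation.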
# JMJD2A Tudor – JMJD2A Tudor domain (human) inhibition | O75164 | AlphaScreen JMJD2A-Tudor / H3K4me3 peptide binding | Potency, µM (doses to about 114 µM), hits mostly inhibitors | 4.4% of 390,000 active; also: nearly all actives have a fitted effect of over 50% in size
# Numbers stand for hits; - = inactive; ? = inconclusive; . = no result given; ! = a repeat was not active; [ ] = another dose, or the depositor's remark. Calls follow the shape of the dose curve; as a rule, active = well fitted curve in the direction sought with a large enough effect; inconclusive = small, poorly fitted or top-dose-only effect, or another doubt; inactive = no such curve, though single readings can be large; an effect the other way counts as inactive or inconclusive.
SMILES,G9a inh,HP1b chromo inh,Sfp PPTase inh,BAZ2B block,L3MBTL1 inh,JMJD2A Tudor
Cn1cccc1CC(=O)N/N=C/c1cc([N+](=O)[O-])ccc1Cl,45µM,-,-,?,?,-
c1csc(CNc2ncncc2-c2ccoc2)c1,-[0.501 µM],.,-,.,.,.
O=C(/C=C/c1ccccc1)CCN1CCOCC1,.,-,.,.,.,89µM
CCOc1ccccc1C1C(C#N)=C(N)Oc2cc(C)n(Cc3ccccn3)c(=O)c21 (stereo not drawn),50µM,-,-,-,-,-
COc1ccc2c(c1)c(=O)oc1c(C)c(OCc3ccc(C(=O)O)cc3)ccc12,?,-,-,50µM,.,50µM
CCOC(=O)N1CCCN(/[N+]([O-])=N/Oc2ccc([N+](=O)[O-])cc2[N+](=O)[O-])CC1,.,-,-,.,.,-
Cc1ccc(C)c(C(C)NC(=O)c2ccc(Br)o2)c1 (stereo not drawn),50.1µM,-,50.1µM,-,-,-
O=C(Cn1ncc2c3ccccc3n(Cc3cccc(Cl)c3)c2c1=O)N1CCCCC1,-,-,.,-,.,-
COC(=O)c1c(N)sc(C(=O)N2CCOCC2)c1C,-[12.7 µM],-,-,-,.,-
c1cc2c(cn1)cnc1cscc12,79µM,-,-,-,-,-
CCOc1ccccc1CNC(=O)c1cc2occc2n1C,25.1µM,?,-,44.7µM,?,-
Cc1ccc(-n2c(C(C)n3nc(C)c([N+](=O)[O-])c3C)n[nH]c2=S)cc1 (stereo not drawn),4µM,-,-,-,-,13µM
COc1ccc(NC(=S)Nc2ccc(OC)cc2OC)c(OC)c1,4µM,-,?,-,-,-
COc1ccc(N=Cc2[nH]c3ccccc3c2O)cc1,6.3µM,-,-,-,.,-
CCc1ccc(C(=O)NNc2ccccc2F)cc1,.,-,-,-,-,-
COc1cccc(O)c1CN1CCC(C(=O)Nc2ccc(-c3cccc(C)c3)cc2)CC1,-,-,79.4µM,-,-,?
COc1cc2c(cc1OC)/C(=C/C(=O)c1ccccc1F)NCC2,56.2µM,?,-,?,.,?
CCOc1cc(OCC)cc(C(=O)NCc2ccco2)c1,-,-,-,?,-,89µM
O=C1NC(=O)C(c2ccccc2[N+](=O)[O-])=C1Nc1ccc(O)c(Cl)c1,1.5µM,-,56µM!,50µM,.,?
CC1=CC(C)(C)NC(=S)N1c1cccc2cc(S(=O)(=O)O)ccc12,25.1µM,-,20µM,-,?,?
CC1CCCN(S(=O)(=O)c2ccc(C(=O)Nc3nnc(C4=COCCO4)o3)cc2)C1 (stereo not drawn),.,.,-,79.4µM,.,.
O=C(NNc1c2ccccc2nc2ccccc12)c1ccc(O)cc1,?,?,-,28.2µM,?,-
Cc1c(NC(=S)NC(=O)c2sc3ccccc3c2Cl)cccc1C(=O)O,4.47µM,-,-,50.1µM,-,?
CCn1nc(C)cc1-c1n[nH]c(=S)n1N,2.8µM,?,45µM,?,.,8.9µM
Cc1ccccc1OCC(=O)NN1CCN(C)CC1,-,-,-,-,-,-
SMILES,G9a inh,HP1b chromo inh,Sfp PPTase inh,BAZ2B block,L3MBTL1 inh,JMJD2A Tudor
CCc1ccc(CNC(=O)CSCc2cnn(-c3ccccc3)c2-n2cccc2)cc1,-,-,.,-,.,-
CN1CCN(/N=C/c2nc(-c3ccccc3)n3ccccc23)CC1,14µM,-,-,?,-,?
Cc1cc(-c2n[nH]c(=S)n2/N=C/C=C/c2ccccc2)n[nH]1,1.4µM,?,-,?,-,10µM
C#CCCCO/N=C1/C[C@@H](O)[C@@H](O)[C@@H]2[C@@H]3C(=O)N(Cc4ccccc4)C(=O)[C@H]3CC[C@H]12,.,.,-,.,.,.
COCc1cc(C)n(CC(=O)Nc2cc(C)cc(C)c2)c(=O)c1C#N,.,-,-,-,-,-
CCN(CC)S(=O)(=O)c1ccc(/C=C/C(=O)OCC(=O)NCc2ccco2)cc1,.,?,.,.,?,32µM
Cc1sc2nc(CN3CCOCC3)nc(N3CCC(C(N)=O)CC3)c2c1C,-,-,-,-,-,-
C=CCNC(=S)NNc1nc2c(c(=O)[nH]1)C1(CCCC1)Cc1ccccc1-2,?,-,?,?,-,?
O=C(Nc1ccccc1N1CCOCC1)c1cc2c(s1)CCCCC2,-,-,-,-,.,-
O=C(NCCS(=O)(=O)N1CCN(c2ccc(F)cc2)CC1)c1ccco1,-,-,.,-,-,-
Cn1c(-c2ccc(Br)o2)nc2cc(Br)ccc21,?,-,40µM,-,-,-
CCN1/C(=C\C=C2\C(=O)N(c3ccccc3)C(=S)N2C)Sc2ccccc21,?,-,?,.,.,-
O=C(O)c1cccc(NS(=O)(=O)/C=C/c2ccccc2)c1,-,-,-,-,.,-
COc1ccc(C(=O)Nc2ccc(-c3nc4ncccc4o3)cc2C)cc1Br,-,-,.,-,.,-
COCCCNC(=O)c1ccc2c(c1)NC(=O)C(C(C)C)N2 (stereo not drawn),-,-,.,-,.,-
Cc1cc(C)[n+](-c2ccc(Oc3ccccc3)c(S(=O)(=O)[O-])c2)[nH]1,?,-,-,-,-,50µM
CC1CC1C(=O)OCC(=O)Nc1ccc(N=Nc2ccccc2)cc1 (stereo not drawn),35.5µM,?,-,28.2µM,-,-
CN1/C(=C\C=Nc2ccc3ccccc3c2)C(C)(C)c2ccccc21,1.8µM,.,-,-,-,.
CN(C)c1ccc(NC(=O)Cn2c(SCc3ccccc3F)nc3cccnc32)cc1,3.2µM,-,.,-,.,-
Cc1nc(SCC(=O)N(CC(C)C)C2CCS(=O)(=O)C2)c2c(C)c(C)sc2n1 (stereo not drawn),-[12.7 µM],-,.,-,-,-
COc1ccc(NC(=O)c2c(NCc3sccc3C)sc3c2CCCC3)c(OC)c1,14µM,?,.,?,.,?
COc1cc(CC(=O)OCC(=O)N(C)C2CCCCC2)cc(OC)c1OC,.,-,.,.,-,-
Cc1sc2nc(C3CC3)nc(N3CCN(C(=O)c4ccc(F)cc4)CC3)c2c1C,45µM,-,-,?,.,-
O=C(Nc1ccc(Br)cc1)c1ccco1,-[12.7 µM],-,-,-,.,-
COc1cccc(OCc2cc(/C=N/Nc3ccc(C(=O)O)cc3)ccc2OC)c1,?,-,-,56.2µM,?,56.2µM
SMILES,G9a inh,HP1b chromo inh,Sfp PPTase inh,BAZ2B block,L3MBTL1 inh,JMJD2A Tudor
Cc1cc(Br)ccc1NC(=O)c1ccc(NS(=O)(=O)c2c(C)noc2C)cc1,?,-,.,.,.,-
CCCc1cc(=O)[nH]c2nnc(SCC(=O)Nc3ccc(C(C)=O)cc3)n12,-[0.501 µM],-,.,-,-,-
Cn1c(=O)c2c(-c3ccccc3Cl)n(-c3cc(Cl)ccc3O)cc2n(C)c1=O,-,-,.,?,.,-
COc1cc(C(C2C(=O)CC(C)(C)CC2=O)C2C(=O)CC(C)(C)CC2=O)ccc1OC(C)=O,.,-,.,.,.,-
CN(C)c1ccc(/C=C2\C(=N)N3N=C(CC(=O)N4CCCCC4)SC3=NC2=O)cc1,-,-,-,?,.,?
CCOC(=O)N1CCN(C(=S)NC(=O)/C=C/c2ccc(C)cc2)CC1,-,-,-,-,.,-
CCOc1ccccc1-n1c(CN2CCN(C(=O)c3ccco3)CC2)nc2ccccc2c1=O,14µM,-,?,-,-[11.4 µM],-
